Measurements as given in PubChem BioAssay (NCI).
The panel holds about 83,000 compounds, 20% with a hit somewhere; the sample as a whole holds those more often.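 For each line, cells grew in 96-well plates with the test compound present at a single concentration for 48 hours.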 Values without a mark were called inactive. Activity calls are given as the source filed them. Rule for the calls: active = growth percent below 10; inactive = the rest.

What was measured:
Test in all cases: NCI-60 one-dose screen, 48 h (100 = growth as untreated, 0 = no growth, -100 = all killed)
Conditions in all cases: 10 µM unless noted
[1] = tested on: SR leukemia
[2] = tested on: RPMI-8226 leukemia
[3] = tested on: OVCAR-8 ovarian
[4] = tested on: OVCAR-4 ovarian
[5] = tested on: SK-OV-3 ovarian
[6] = tested on: IGROV1 ovarian
[7] = tested on: OVCAR-3 ovarian
[8] = tested on: HS 578T breast
[9] = tested on: NCI/ADR-RES ovarian
[10] = tested on: T-47D breast
[11] = tested on: MDA-MB-435 melanoma
[12] = tested on: SW-620 colon
[13] = tested on: MCF7 breast
[14] = tested on: HCT-116 colon
[15] = tested on: HCC-2998 colon
[16] = tested on: KM12 colon
[17] = tested on: BT-549 breast
[18] = tested on: OVCAR-5 ovarian

Row | Compound | growth [1] | growth [2] | growth [3] | growth [4] | growth [5] [%] | growth [6] | growth [7] | growth [8] | growth [9] | growth [10] [%] | growth [11] | growth [12] | growth [13] | growth [14] | growth [15] | growth [16] | growth [17] | growth [18] [%]
1 | COc1cc(-c2nn(C(C)(C)C)cc2-c2ccnc(NCCCNS(=O)(=O)c3cccc(F)c3)n2)ccc1Cl | 50.6% | 51.8% | 89.3% | 45.8% | 102 | 48.9% | 85% | 80.3% | 74.5% | 69.5 | 77.9% | 89.7% | 71.3% | 52.4% | 103% | 80.3% | – | –
2 | COc1cc2nc(Cl)nc(Nc3cccc(C4=Nc5c(N)nc(N)nc5NC(c5ccc6c(c5)OCO6)C4)c3)c2cc1OC (stereo unspecified) | 10.3% | 41.7% | 68.2% | 97% | 112 | 77.6% | 63.5% | 82.7% | 93.1% | 68.9 | 88.5% | 76.9% | 54% | 55.3% | 74.6% | 46.8% | 76.8% | –
3 | CN1c2ccccc2Sc2cc(C=C(C#N)C#N)ccc21 | 105% | 103% | 94.4% | 105% | – | 75.6% | 106% | 89.3% | 89.7% | 92.6 | 103% | 90.9% | 54.6% | 105% | 97.3% | 103% | 110% | 38
4 | COc1c(N2CC3CCCNC3C2)c(F)cc2c(=O)c(C(=O)N/N=C/c3ccc4c(c3)OCO4)cn(C3CC3)c12 (stereo unspecified) | -24.3% (active) | 60.9% | 54% | 90.5% | 99.7 | 51% | 29.4% | 103% | 63.6% | 76.7 | 102% | 47.1% | 14.6% | 32.7% | 54.8% | 88% | 94.9% | –
5 | Oc1[nH]c2ccccc2c1Nn1c(N=N/C=c2/ccc3c(c2)C=NN=3)n[nH]c1=S | 84.5% | 91% | 105% | 84.6% | 106 | 74.6% | 96.8% | 103% | 112% | 99 | 103% | 99% | 77.1% | 104% | 118% | 93.3% | – | –
6 | N#Cc1cccc(CN2CCC3=C(C2)C(=O)N(Cc2ccc(Cl)cc2)C2=NCCN23)c1 | 32.9% | 17% | 20.2% | 20.4% | 27.8 | 54.4% | 23.4% | 45.5% | 13.5% | 23.7 | 19.9% | 33% | 14.1% | 19.6% | 17.6% | 40.9% | 45.4% | –
7 | CC1=N[C@@H]2CN(C(=O)OC(C)(C)C)C[C@@H]2n2c1cc1ccccc1c2=O | 99.9% | 101% | 101% | 107% | 92.5 | 107% | – | 101% | 100% | 98.8 | 108% | 107% | 95.6% | 103% | 107% | 97.5% | 144% | –
8 | COc1ccc([C@H]2[C@H](O)C(=O)N2c2cc(OC)c(OC)c(OC)c2)cc1F | 9.35% (active) | 26.9% | -15% (active) | 67.7% | 30.1 | 19.2% | – | 3.89% (active) | 8.51% (active) | 68.7 | -10.4% (active) | 22.2% | 11% | 0.995% (active) | 10.9% | 9.99% (active) | -21.1% (active) | 27.7
9 | CC1(C)CC[C@]2(CN)CC[C@]3(C)C(=CC[C@@H]4[C@@]5(C)CCCNC(C)(C)[C@@H]5CC[C@]43C)[C@H]2C1 | 61.7% | 81.3% | 101% | 103% | 106 | 98.1% | 106% | 108% | 105% | 78.3 | 97.3% | 102% | 85.7% | 90.6% | 45.9% | 101% | 101% | –
10 | Cn1ccnc1C(=O)/C=C/c1ccc(CNC(=O)c2ccc(S(F)(F)(F)(F)F)cc2)cc1 | 4.16% (active) | -10.9% (active) | 26.4% | 35.6% | 66.8 | 16.7% | 16.8% | 23% | 12.2% | 25 | 55.5% | 9.31% (active) | 13.3% | -17.1% (active) | 11.5% | 13% | 35.6% | –
11 | CCO/C=N/C1=C(C#N)C(c2ccc(Cl)cc2)c2sc3c(C)cccc3c2O1 (stereo unspecified) | 12.2% | 7.03% (active) | 28% | 64.3% | 59.4 | 26.6% | -30.6% (active) | 18.9% | 11.7% | 33.5 | -49.6% (active) | 26.5% | 14.5% | 14.8% | 9.57% (active) | 15.2% | 38.8% | –
12 | C#CCNC1CCC(c2csc(C#C)n2)=C1C (stereo unspecified) | 2.46% (active) | -28.1% (active) | 40.5% | 90.3% | 92.7 | -63.6% (active) | -21.9% (active) | 90.7% | 33.9% | 65.3 | 99.2% | 108% | 61.1% | 80.9% | 107% | 19.1% | 86.3% | –
13 | NC(N)=Nc1ccc(Oc2cccc(Nc3ccc(Br)c(C(F)(F)F)c3)c2)cn1 | -50.7% (active) | -40% (active) | -60.6% (active) | -75.2% (active) | 32.2 | -74.7% (active) | -94.3% (active) | -15.3% (active) | 55.7% | 12.9 | -89.1% (active) | -79% (active) | -56.8% (active) | -64.8% (active) | -85.6% (active) | -72.5% (active) | -2.65% (active) | –
14 | CNC(=O)c1cc(Oc2ccc3nc(NC(=O)c4cc(N5CCOCC5)cc(C(F)(F)F)c4)sc3c2)ccn1 | 27.1% | 51.6% | 65.5% | 64.8% | 97.9 | 99.6% | – | 79.2% | 80.2% | 74.2 | 67.8% | 107% | 75.5% | 63.1% | 114% | 71.3% | 88.1% | 97.1
15 | CCCn1cnc2c(c1=N)C(c1ccc(Cl)cc1)c1sc3c(C)cccc3c1O2 (stereo unspecified) | 12.6% | 1.37% (active) | 23.5% | 89.2% | 44.2 | 23.7% | 2.26% (active) | 15.4% | 7.18% (active) | 45.9 | -40% (active) | 25.8% | 17.4% | 9.34% (active) | 15.3% | 10.9% | 18% | –
16 | COc1cccc2cc(-c3cc4ccccc4[nH]3)/c(=N\NC(=O)c3ccc(Cl)cc3)oc12 | 25.7% | – | 20.7% | 9.76% (active) | 39.5 | 26.3% | 14.7% | 77% | 13.3% | 13.3 | 44.7% | 38.3% | 8.32% (active) | 21.8% | 69% | 28.2% | 58.3% | 49.2
17 | CCn1c2ccccc2c2cc(-n3nncc3-c3ccccc3)ccc21 | 10.4% | – | 27% | 43% | 42.4 | 16.2% | 4.2% (active) | 19.3% | 6.13% (active) | 61.8 | -14.3% (active) | 21.3% | 13.4% | 5.07% (active) | 15.2% | 17.1% | 80.5% | 35.4
